In all, about 5,500 compounds went through this assay and about 2,000 (36%) were called active. Another 18% or so got no clear call; they are omitted. The list shows a part of the results. A number with no mark means an inactive call. Rule as the data show it: active = normalized growth mostly below about 0.91 (no sharp cut-off); inconclusive = no clear call, values can overlap the other calls; inactive = mostly above about 0.92.
Assay: chemical genetic growth profiling, strain panel (AID 1159580);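 also: tested at 20 µM; growth read once vehicle control cultures reached saturation at 30 °C; 1 = growth at the plate median or of vehicle wells; lower values mean less growth of the strain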
Settings: S. cerevisiae deletion strains, growth OD

`Cc1c2c(=O)[nH]ncc2c(-c2ccccc2)n1-c1ccc([N+](=O)[O-])cc1` showed a normalized growth (locus YAR019C, strain CDC15, active compounds read low) of 0.99, a normalized growth (locus YBL105C, strain PKC1, active compounds read low) of 0.999 and a normalized growth (locus YBR135W, strain CKS1, active compounds read low) of 0.998. For the same compound, the normalized growth (locus YBR136W, strain MEC1, active compounds read low) was 0.993, the normalized growth (locus YBR160W, strain CDC28, active compounds read low) was 0.99 and the normalized growth (locus YDL017W, strain CDC7, active compounds read low) was 0.999. The normalized growth (locus YDL028C, strain MPS1, active compounds read low) was 0.987, the normalized growth (locus YDL101C, strain DUN1, active compounds read low) was 0.991 and the normalized growth (locus YDL108W, strain KIN28, active compounds read low) was 0.989. For the same compound, the normalized growth (locus YDL132W, strain cdc53, active compounds read low) was 0.991, the normalized growth (locus YDL214C, strain PRR2, active compounds read low) was 0.953 and the normalized growth (locus YDR052C, strain DBF4, active compounds read low) was 1. It also gave a normalized growth (locus YDR054C, strain cdc34, active compounds read low) of 1, a normalized growth (locus YDR226W, strain ADK1, active compounds read low) of 0.991 and a normalized growth (locus YDR477W, strain SNF1, active compounds read low) of 0.925. It also gave a normalized growth (locus YER123W, strain YCK3, active compounds read low) of 0.958, a normalized growth (locus YER133W, strain GLC7, active compounds read low) of 0.946 and a normalized growth (locus YFL009W, strain cdc4, active compounds read low) of 0.975. For the same compound, the normalized growth (locus YFL029C, strain CAK1, active compounds read low) was 0.977, the normalized growth (locus YFR003C, strain YPI1, active compounds read low) was 0.99 and the normalized growth (locus YFR019W, strain FAB1, active compounds read low) was 0.95. It also gave a normalized growth (locus YFR028C, strain CDC14, active compounds read low) of 0.978, a normalized growth (locus YGR040W, strain KSS1, active compounds read low) of 0.939 and a normalized growth (locus YGR052W, strain FMP48, active compounds read low) of 1.01. The normalized growth (locus YGR092W, strain DBF2, active compounds read low) was 1, the normalized growth (locus YHR030C, strain SLT2, active compounds read low) was 0.812 (active) and the normalized growth (locus YHR079C, strain IRE1, active compounds read low) was 0.994. The normalized growth (locus YHR082C, strain KSP1, active compounds read low) was 1.01, the normalized growth (locus YHR205W, strain SCH9, active compounds read low) was 0.937 and the normalized growth (locus YIL147C, strain SLN1, active compounds read low) was 0.993. It also gave a normalized growth (locus YJL095W, strain BCK1, active compounds read low) of 0.903, a normalized growth (locus YJL128C, strain PBS2, active compounds read low) of 0.988 and a normalized growth (locus YJL157C, strain FAR1, active compounds read low) of 0.971. The normalized growth (locus YJR016C, strain ILV3, active compounds read low) was 0.986, the normalized growth (locus YJR066W, strain TOR1 (second series), active compounds read low) was 0.928 and the normalized growth (locus YJR066W, strain TOR1, active compounds read low) was 0.954. The normalized growth (locus YKL048C, strain ELM1, active compounds read low) was 0.94, the normalized growth (locus YKL067W, strain YNK1, active compounds read low) was 0.935 and the normalized growth (locus YKL101W, strain HSL1, active compounds read low) was 0.968. The normalized growth (locus YKL193C, strain SDS22, active compounds read low) was 0.996, the normalized growth (locus YKL203C, strain TOR2, active compounds read low) was 1.03 and the normalized growth (locus YLR113W, strain HOG1, active compounds read low) was 0.871. For the same compound, the normalized growth (locus YLR133W, strain CKI1, active compounds read low) was 0.975, the normalized growth (locus YLR403W, strain SFP1, active compounds read low) was 0.963 and the normalized growth (locus YML070W, strain DAK1, active compounds read low) was 0.93. For the same compound, the normalized growth (locus YMR001C, strain CDC5, active compounds read low) was 0.989, the normalized growth (locus YMR205C, strain PFK2 (second series), active compounds read low) was 0.956 and the normalized growth (locus YMR277W, strain FCP1, active compounds read low) was 0.979. For the same compound, the normalized growth (locus YNL006W, strain LST8, active compounds read low) was 0.983, the normalized growth (locus YNL020C, strain ARK1, active compounds read low) was 0.975 and the normalized growth (locus YNL161W, strain CBK1, active compounds read low) was 0.998. It also gave a normalized growth (locus YNL183C, strain NPR1, active compounds read low) of 1.03, a normalized growth (locus YNL207W, strain RIO2, active compounds read low) of 1 and a normalized growth (locus YNL222W, strain SSU72, active compounds read low) of 0.98. The normalized growth (locus YNL307C, strain MCK1 (second series), active compounds read low) was 0.949, the normalized growth (locus YOL078W, strain AVO1, active compounds read low) was 0.995 and the normalized growth (locus YOL136C, strain PFK27, active compounds read low) was 0.938. The normalized growth (locus YOR061W, strain CKA2, active compounds read low) was 0.955, the normalized growth (locus YOR119C, strain RIO1, active compounds read low) was 0.975 and the normalized growth (locus YOR231W, strain MKK1, active compounds read low) was 0.936. It also gave a normalized growth (locus YOR329C, strain SCD5, active compounds read low) of 0.993, a normalized growth (locus YPL031C, strain PHO85, active compounds read low) of 0.941 and a normalized growth (locus YPL153C, strain RAD53, active compounds read low) of 0.939. It also gave a normalized growth (locus YPL204W, strain HRR25, active compounds read low) of 0.933, a normalized growth (locus YPL209C, strain IPL1, active compounds read low) of 1 and a normalized growth (locus YPL256C, strain CLN2, active compounds read low) of 0.931. It also gave a normalized growth (locus YPR025C, strain CCL1, active compounds read low) of 0.988, a normalized growth (locus YPR106W, strain ISR1, active compounds read low) of 1.01 and a normalized growth (locus YPR111W, strain DBF20, active compounds read low) of 1. For the same compound, the normalized growth (strain NNK1, active compounds read low) was 1.01 and the normalized growth (strain TSCII, active compounds read low) was 0.987.

From PubChem BioAssay AID1159580 (chemical genetic matrix, 2015)
